An excerpt weighted towards active compounds, which were near 2.6% of everything screened.
Cruzain inh Det: cruzain (T. cruzi) inhibition with detergent. P25779. AID 1478. purified cruzain, Z-FR-AMC fluorescence, 0.01% Triton. Potency, µM, for the others: max response, negative = inhibition, actives largely listed as inhibitors. 0.43% of 200,000 active;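 further: plate controls were neutral wells for no effect and buffer without enzyme for full effect; nearly all actives have a fitted effect of over 40% in size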
Target sequence (P25779 123-467 limits assumed): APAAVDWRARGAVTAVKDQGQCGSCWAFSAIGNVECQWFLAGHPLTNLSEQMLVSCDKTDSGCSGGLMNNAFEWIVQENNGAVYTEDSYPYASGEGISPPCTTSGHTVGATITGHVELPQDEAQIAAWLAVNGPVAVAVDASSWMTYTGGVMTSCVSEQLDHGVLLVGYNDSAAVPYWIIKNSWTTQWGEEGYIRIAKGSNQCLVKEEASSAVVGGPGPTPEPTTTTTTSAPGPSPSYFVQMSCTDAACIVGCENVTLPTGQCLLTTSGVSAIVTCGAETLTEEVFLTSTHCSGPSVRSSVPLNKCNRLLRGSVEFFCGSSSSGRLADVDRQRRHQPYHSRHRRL
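Enzyme 1.5 nM, Z-FR-AMC 2 uM, NaOAc 100 mM pH 5.5, DTT 5 mM, Triton X-100 0.01%; 15 min RT compound preincubation; kinetic ex360/em450, 60 s delta.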
Cruzain noTriton: inhibitors of Trypanosoma cruzi cruzain without detergent; P25779; Potency, µM, inactives show max response, negative = inhibition, hits mostly inhibitors; purified cruzain, Z-FR-AMC fluorescence, no detergent; 2.3% of 200,000 active;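 further: plate controls were enzyme without inhibitor for no effect and buffer without enzyme for full effect; nearly all actives have a fitted effect of over 40% in size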
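Detergent-free condition (0.00005% Triton X-100) in acetate buffer pH 5.5 with DTT. 1.5 nM enzyme and compound were pre-mixed 15 min, then 2 uM Z-FR-AMC substrate added; reaction progress from fluorescence change between first and third reads (60 s).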
The depositor's hits bear a star; ? = inconclusive. The call rests on the fitted dose curve; in most records, active means well fitted curve in the direction sought with a large enough effect; inconclusive means small, poorly fitted or top-dose-only effect, or another doubt; inactive means no such curve, though single readings can be large; an effect the other way counts as inactive or inconclusive. Potency means the concentration at half of the fitted maximal effect.

SMILES	Cruzain inh Det	Cruzain noTriton
CCn1c(=O)c2c(O)cc(=O)oc2c2ccccc21	-4.0%	-6.4%
CCC(C)NC(=O)COC(=O)c1ccccc1OCC(=O)Nc1ccc(Br)cc1 (configuration not stated)	2.8%	14.9%
Cn1cc(S(=O)(=O)N2CCCCCC2)cc1C(=O)N1CCN(c2ccc(Cl)cc2)CC1	-1.4%	2.4%
O=C(COC(=O)c1ccc(-c2ccc([N+](=O)[O-])cc2)o1)NC(=O)NC1CCCCC1	-13.3%	?
CC(=O)N[C@@H](CC(C)C)C(=O)O	-0.7%	-3.9%
COc1cc2c(cc1OC)C(c1ccc(N)cc1)=NNC(=O)C2	-2.2%	1.6%
Cc1ccc(Nc2cc(C)c(C#N)c3nc4ccccc4n23)cc1Cl	0.5%	-7.6%
COc1ccc(CCNC(=O)CSc2nc3ccccc3nc2Cc2ccc(Cl)cc2)cc1OC	-0.6%	?
Cc1cc(C(=O)CSc2nn(-c3ccccc3)c(=S)s2)c(C)n1Cc1ccco1	-3.1%	25.1µM*
Cc1ccc(C(=O)Cn2nnc3c(sc4nc5c(c(-c6ccccc6)c43)CCC5)c2=O)cc1	-3.0%	20µM*
COc1ccccc1NS(=O)(=O)c1cc(NC(=O)Nc2ccc(Cl)cc2Cl)ccc1N1CCCCC1	-2.1%	5.01µM*
Cc1ccc(NC(=O)Cn2nc(-c3ccccc3)nc(Cc3ccc(Cl)cc3)c2=O)cc1	1.4%	25.1µM*
N[C@H](CCCP(=O)(O)O)C(=O)O	2.0%	-2.9%
CCSc1nnc(NC(=O)COc2cccc3ccccc23)s1	-8.0%	12.6µM*
Cc1nn(-c2ccccc2)c(N2CCCC2)c1/C=C1\N=C(c2ccc(F)cc2)OC1=O	0.398µM*	0.316µM*
Cc1sc2nc(CSc3cccc(C(F)(F)F)c3)[nH]c(=O)c2c1C	-2.8%	25.1µM*
CCOC(=O)c1nn(-c2cccc(OC)c2)c2nc(Nc3ccccc3)cc(=O)n12	-6.0%	?
Nc1ncnc2c1ncn2[C@H]1O[C@@H](CO)[C@@H](O)[C@H]1N	-1.9%	5.3%
Cc1ccc(Cl)cc1Nc1nc(-c2sc(NC(=O)c3ccccc3)nc2C)cs1	3.7%	6.31µM*
Cc1cccc2nc(CSc3nc4ccc([N+](=O)[O-])cc4[nH]3)c(Br)n12	-6.7%	3.16µM*
Cc1ccc(OCC(=O)N(Cc2ccco2)Cc2ccc(C)o2)cc1	-6.6%	-16.9%
COc1ccccc1-c1cncnc1NCCNC(C)=O	3.8%	-5.7%
COc1ccc(C)cc1NC(=O)C(OC(=O)CNC(=O)c1ccc(Br)cc1)c1ccccc1 (configuration not stated)	7.94µM*	10µM*
CCC(/C=C/C(C)C1CCC2C3CC=C4CC(O)CC[C@@]4(C)C3CC[C@@]12C)C(C)C (some centres not stated)	2.0%	-7.2%
CCc1ccc(/C=C(\Cl)c2nc3cc(Cl)ccc3c(=O)[nH]2)cc1	-0.4%	10µM*
SMILES	Cruzain inh Det	Cruzain noTriton
CCc1nnc(/N=C/c2c(O)n(-c3ccc(Cl)cn3)c(=O)c3ccccc23)s1	-7.5%	?
CCc1ccc(S(=O)(=O)c2nnn3c2nc(Nc2ccc(NC(C)=O)cc2)c2sccc23)cc1	-2.4%	-1.8%
COc1ccc(NC(=O)c2ccc(CNc3c(NC4CCCCC4)c(=O)c3=O)cc2)c(OC)c1	0.0%	?
CCCOc1ccc(NC(=O)CC2C(=O)N(c3ccc(C)cc3)C(=O)N2Cc2cccc(OC)c2)cc1 (configuration not stated)	-2.6%	9.8%
C[C@@H](C(=O)Nc1ccc2ccccc2c1)[C@@H]1C[C@@]1(C)[C@@H](NS(=O)(=O)c1ccccc1)c1ccccc1	-0.8%	?
COC(=O)CCCC1=CC2=C(c3ccccc3)C(=O)C(C)(OC(=O)C3CCCC3)C(=O)C2=CO1 (configuration not stated)	0.3%	8.5%
Cc1ccc2c(c1)c(=O)c(C(=O)c1ccncc1)cn2CC(=O)Nc1c(C)cccc1C	-0.8%	14.4%
N=C(N)SCC(=O)O	3.0%	-1.3%
CCN(CC)C(=O)c1sc(NC(=O)C(C)Sc2nc(-c3ccccc3)cc(C(F)(F)F)n2)c(C(=O)OC)c1C (configuration not stated)	-8.2%	?
Cc1ccc(CNC(=O)/C=C/c2c(Cl)cccc2Cl)cc1	-0.1%	25.1µM*
Cc1ccc(C)c(NC(=O)Cn2c(-c3nonc3N)nc3ccccc32)c1	-1.4%	3.2%
CC(C)n1nnc2cc(C(=O)O)ccc21	0.0%	-6.0%
Cc1nn(-c2ccccc2)c(C)c1/C=N/NC(=O)CSc1nnc(SCc2cccc3ccccc23)s1	-3.7%	3.98µM*
CCCc1cc(=O)oc2c(CN3CCCC3)c(O)c(Cl)cc12	31.6µM*	?
CCC(=O)Oc1oc(-c2ccccc2)nc1C=Nc1ccccc1OC	-17.7%	-15.1%
O=C(Cn1c(=O)n(-c2ccc(F)cc2)c(=O)c2sc3ccccc3c21)N1CCCC1	-8.3%	5.0%
Cc1ccnc(NC(=O)c2ccc(COc3ccc(Cl)cc3)o2)c1	-6.1%	0.7%
CCc1ccc2c(c1)C(c1ccc([N+](=O)[O-])cc1)=NNC(c1ccc(Br)cc1)=N2	-4.1%	10µM*
Cc1ccccc1CSc1nnc(NC(=O)C2COc3ccccc3O2)s1 (configuration not stated)	-3.9%	?
CN1CCN(CN2C(=O)C3C4C=CC(C3C2=O)C2C3C(=O)N(CN5CCN(C)CC5)C(=O)C3C42)CC1 (configuration not stated)	4.2%	-3.8%
Cc1ccc(C(=O)/C=C/c2cn(CC(O)CN3CCc4ccccc43)c3ccccc23)cc1 (configuration not stated)	-4.2%	10µM*
O=C(CSc1nnc2c(n1)[nH]c1ccccc12)OCc1ccccc1	-3.3%	25.1µM*
CCCCSc1nnc2c(n1)[nH]c1ccccc12	-0.4%	25.1µM*
COc1ccc(Cl)cc1-n1c(/C=C/c2cccc3ccccc23)nc2ccccc2c1=O	0.5%	31.6µM*
Nc1ccc2nn(-c3cccc4ccccc34)nc2c1	-3.1%	?
SMILES	Cruzain inh Det	Cruzain noTriton
COc1ccc(Cn2ccnc2SCC(=O)Nc2ccc(C)cc2C)cc1	-1.5%	-10.0%
COc1ccc(-c2nc(CSc3nncn4c3cc3oc(C)cc34)c(C)o2)cc1	-4.0%	1.3%
COc1cc(NC(=O)CC2C(=O)N(c3cccc(C)c3)C(=O)N2Cc2ccco2)cc(OC)c1 (configuration not stated)	-8.0%	6.1%
Cc1ccc(Cl)cc1NC(=O)Nc1nnc(N2CCCC(C)C2)s1 (configuration not stated)	-7.2%	-12.9%
Cc1ccc(Cl)cc1-n1c(=O)cc(N2CCN(c3ccc(F)cc3)CC2)[nH]c1=O	-0.2%	-13.7%
COc1ccc(-c2nc3ccccc3o2)cc1NC(=O)c1ccc(OCC(C)C)cc1	1.0%	-7.1%
Oc1cccc(NC(=S)Nc2ccc(SC(F)F)cc2)c1	-5.4%	-2.1%
Cc1cccc(-c2cc(C(=O)Nc3ccc4c(c3)OCCO4)c3ccccc3n2)c1	2.4%	31.6µM*
Cc1ccc(S(=O)(=O)CCC(=O)OCc2ccc(Cl)cc2)cc1	-2.7%	4.6%
Cc1ccc(C(=O)Nc2nc(-c3ccc([N+](=O)[O-])cc3)cs2)o1	-5.3%	-6.7%

Screening results from PubChem.
